Assay outcomes from PubChem.
PfM18AAP inh-1: PfM18AAP inhibitors, malaria aminopeptidase, primary screen, biochemical, QFRET, recombinant enzyme | inhibition, % at 7.35 µM | H-Glu-NHMec fluorogenic cleavage | M18 aspartyl aminopeptidase (Plasmodium falciparum 3D7) | 290,000 compounds, 1.2% hits | AID 1822, 2009;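 active = inhibition above the campaign mean inhibition over all tested compounds plus 3 SD, cut at about 28% in these data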;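 also: 0% = plate median of test compound wells and 100% = 2 mM ZnCl2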
HIF activator: HIF pathway transcriptional activators, primary screen, cell-based, U2OS HRE-luciferase, luminescence; U2OS HRE-luciferase reporter; normalized: DMSO 0%, desferrioxamine 100%; activation, % at 7.5 µM (by protocol); 300,000 compounds, 0.32% hits; AID 1910, 2009;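 active = mean activation of at least 10% of the iron chelator positive control signal, with at least half of replicates also reaching 10%; inconclusive = mean and replicate majority disagree about reaching 10%; inactive = mean and most replicates under 10%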
ALR inh: inhibitors of human ALR sulfhydryl oxidase, primary screen, biochemical, H2O2 detection, HRP-luminol luminescence, single point. FAD-linked sulfhydryl oxidase ALR (Homo sapiens), P55789. purified ALR, DTT oxidation. inhibition, % (test concentration not listed). 290,000 compounds, 3.8% hits. AID 485317, 2010;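 active = mean replicate inhibition above about 79%, with every replicate also reaching it, limit read from the data; inconclusive = only one of the two criteria met; inactive = mean below limit and not every replicate reaching it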
Target sequence (P55789 whole entry, looked up): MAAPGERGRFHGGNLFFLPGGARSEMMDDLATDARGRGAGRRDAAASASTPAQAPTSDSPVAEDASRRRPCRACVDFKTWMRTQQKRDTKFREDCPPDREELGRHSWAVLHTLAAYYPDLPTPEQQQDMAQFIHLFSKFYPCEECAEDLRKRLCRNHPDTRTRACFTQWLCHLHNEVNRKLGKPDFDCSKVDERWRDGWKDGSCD
SUMO Mot1 rescue: yeast Mot1-301 growth rescue at high temperature, primary screen, SUMOylation pathway inhibitor project, S. cerevisiae, ATP luminescence, 38.5C. 320,000 compounds, 1% hits. growth rescue, % at 18.8 µM. AID 2716, 2010. S. cerevisiae Mot1-301 growth rescue; percent above DMSO median, 100 means doubled;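 active = every valid replicate shows activation above 250% relative to neutral control wells; inactive = the rest, any valid replicate at or below 250%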;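 also: OY570 slx delta 5 strain wells were the positive control but not used for scaling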
PfM18AAP inh-2: PfM18AAP inhibitors, malaria aminopeptidase, confirmation, biochemical, QFRET, recombinant enzyme, triplicate; shares compounds with PfM18AAP inh-1; H-Glu-NHMec fluorogenic cleavage; inhibition, % at 7.35 µM; 2,400 compounds, 28% hits;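 active = mean inhibition over replicate wells above the hit cutoff set for the earlier primary screen, cut at about 29% in these data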;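 also: 0% = median of test compound wells and 100% = 2 mM ZnCl2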
CTSL1 counter: cathepsin L1 inhibitors, retest, confirmation, counter-screen for PFM18AAP inhibitor project, biochemical, QFRET, triplicate; shares compounds with PfM18AAP inh-1; purified cathepsin L1, Z-Leu-Arg-MCA fluorescence; inhibition, % at 5.96 µM; 2,400 tested, under 10 active;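 active = average inhibition across replicates above the hit cutoff set in the earlier primary screen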;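 also: 0% = median of test compound wells and 100% = Z-Phe-Ala-diazomethylketone 1 µM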
Target sequence (P07711 whole entry, looked up): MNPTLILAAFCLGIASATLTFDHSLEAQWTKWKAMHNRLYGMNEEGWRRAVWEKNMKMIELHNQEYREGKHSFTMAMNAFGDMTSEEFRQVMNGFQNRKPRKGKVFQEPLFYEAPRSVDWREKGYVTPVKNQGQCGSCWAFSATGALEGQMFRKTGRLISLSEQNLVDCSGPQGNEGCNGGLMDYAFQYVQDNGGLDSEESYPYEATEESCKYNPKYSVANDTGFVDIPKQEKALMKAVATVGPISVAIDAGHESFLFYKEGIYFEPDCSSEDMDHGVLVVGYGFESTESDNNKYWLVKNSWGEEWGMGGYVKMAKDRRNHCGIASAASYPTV
* hit, by the source's call; i = inactive; u = inconclusive; x = not tested or not shown. Shown are actives, neighbours in structure and some others; about 5.3% of the full set was active somewhere.

SMILES | PfM18AAP inh-1 | HIF activator | ALR inh | SUMO Mot1 rescue | PfM18AAP inh-2 | CTSL1 counter
NNc1nc2c(-c3cccc(C(F)(F)F)c3)nnn2c2ccccc12 | 35* | 4 | -22 | 13 | -106 | -6
Cc1cc(C)c(S(=O)(=O)Nc2ncn[nH]2)cc1C | 42* | 0 | 18 | -1 | 11 | -2
COc1cccc(C(c2c(N)[nH]c(=S)[nH]c2=O)c2c(N)[nH]c(=S)[nH]c2=O)c1 | 33* | 0 | u | -1 | -2 | 7
O=C(NC(=S)Nn1cnnc1)c1ccccc1Cl | 83* | -1 | x | -7 | 52* | -7
O=C(CN(c1ccccc1)S(=O)(=O)c1ccccc1)Nc1ccccc1C(=O)NCc1ccco1 | 0 | 0 | -4 | 3 | x | x
CC(=O)NNC(=O)CN1C(=O)/C(=C/c2ccccc2)SC1=S | 34* | 0 | x | 711 | -29 | 4
CCOC(=O)c1c(NC(=O)C(NCCN(C)C)c2ccccc2)sc2c1CCCC2 (stereo not given) | 5 | 0 | 1 | 26 | x | x
CCCn1c(=O)n(C)c(=O)c2c(SCC(=O)NC34CC5CC(CC(C5)C3)C4)nc(CC(C)C)nc21 | 0 | 0 | -1 | -26 | x | x
CCNC(=S)NNC(=O)c1ccc(OC)cc1 | 33* | 0 | 23 | 5 | 10 | 0
CNC(=O)c1csc(-c2ccc(Cl)cc2)n1 | 3 | 1 | -40 | 50 | x | x
CCN(C(=O)C(C)N1C(=O)/C(=C/c2ccco2)SC1=S)C1CCS(=O)(=O)C1 (stereo not given) | 43* | 0 | -20 | 34 | -43 | 2
CCOC(=O)c1c(-c2ccccc2)oc2ccc(OCC(O)CNCCN(C)C)cc12 (stereo not given) | -1 | -22 | -9 | 11 | x | x
COc1ccc(-c2nc(N/N=C(\C)c3ccc(O)cc3)c3ccccc3n2)cc1 | 63* | 1 | 2 | 8 | -62 | 3
COc1ccc(-c2cnc3c(-c4ccc(F)cc4)cnn3c2N)cc1 | 1 | 4 | x | -20 | x | x
O=c1c2c([N+](=O)[O-])cc([N+](=O)[O-])cc2sn1Cc1ccccc1 | 79* | -2 | 13 | -33 | 72* | 2
COc1ccc(C(=O)OCC(=O)NCCc2ccc(F)cc2)cc1S(=O)(=O)N1CCOCC1 | x | x | x | -3 | x | x
O=C(CSC1=NCCN1)C1COc2ccccc2O1 (stereo not given) | 42* | 0 | 93* | -2 | -37 | 0
O=C(c1ccc2c(c1)OCO2)N1CCN(c2cccc(C(F)(F)F)c2)CC1 | 9 | 3 | x | 11 | x | x
O=C(c1cc(-c2ccc(Br)cc2)n[nH]1)N1CCN(C(=O)c2ccccc2Br)CC1 | 2 | -1 | 0 | -8 | x | x
O=S(=O)(Nn1cnnc1)c1ccc(F)cc1 | 42* | 0 | 4 | -2 | 48* | -6
O=C(O)c1cc(S(=O)(=O)O)cc(Nc2c3ccccc3nc3ccccc23)c1O | 35* | 2 | 31 | 320 | -27 | 0
CCC(C(=O)N1CCN(c2cccc(Cl)c2)CC1)c1ccccc1 (stereo not given) | -13 | -1 | -4 | 54 | x | x
CS(=O)(=O)c1ccc2nc(NC(=O)c3ccc(NS(=O)(=O)c4ccc(F)c(F)c4)cc3)sc2c1 | -12 | 0 | 4 | 15 | x | x
Cc1cccc(Nc2nc(-c3ccc(O)c(O)c3)cs2)n1 | 54* | 4 | 99* | -21 | 28 | -5
CCOc1ccccc1NC(=S)Nn1cnnc1 | 74* | 0 | -1 | -31 | 56* | 5
SMILES | PfM18AAP inh-1 | HIF activator | ALR inh | SUMO Mot1 rescue | PfM18AAP inh-2 | CTSL1 counter
O=[N+]([O-])c1ccc(NNS(=O)(=O)c2cc(Cl)ccc2Cl)nc1 | 55* | 1 | 100* | 3 | -3 | 1
CCCCN(CCCC)CCCN1CC(=O)N2[C@@H](Cc3c([nH]c4ccccc34)C2(C)C)C1=O | -1 | 0 | -1 | -12 | x | x
N/C(=N\OC(=O)c1cccc([N+](=O)[O-])c1)c1ccccn1 | 2 | 1 | 7 | -12 | x | x
O=C(NNc1ccccc1[N+](=O)[O-])Nc1ccccc1 | 11 | 0 | -1 | -23 | x | x
COc1cc(N/N=C/c2ccccc2O)ncn1 | 41* | 10* | 21 | 1 | -18 | 4
COc1ccc(C2=NS(=O)(=O)N(C)C(C(=O)NCc3ccc(F)cc3)=C2)cc1OC | 5 | 0 | 1 | -25 | x | x
N#C/C(=C/c1ccc(O)c(O)c1)c1nc2ccccc2[nH]1 | 62* | 4 | 90* | -3 | 43* | -1
O=C(C1CC(=O)N(c2ccc3c(c2)OCCO3)C1)N1CCN(c2ccccc2O)CC1 (stereo not given) | 34* | 0 | 84* | 3 | 5 | 1
O=C(Nc1cc(N2CCOCC2)ncn1)NC1(C(F)(F)F)Oc2ccccc2O1 | 76* | 0 | -5 | 58 | 66* | 1
O=C(Nc1ccc(Br)cc1)Nn1cnnc1 | 73* | 1 | -1 | 27 | 56* | -2
Cc1ccc(C)c(S(=O)(=O)Nc2ccc(O)c(Sc3ncn[nH]3)c2)c1 | 39* | 0 | 99* | 4 | 15 | 1
CCC1NC(=O)c2ccccc2N1c1cccc(Cl)c1 (stereo not given) | x | 0 | -5 | 20 | x | x
c1ccc(CCCN2CCN(c3ccccn3)CC2)cc1 | 2 | 0 | 42 | i | x | x
Cc1ncc(CO)c(/C=N/NC(=O)c2cc(O)c(O)c(O)c2)c1O | 58* | 0 | x | x | 36* | -4
CC(=O)Nc1ccc(NC(=O)COC(=O)c2c(-c3ccccc3)noc2C)cc1 | x | x | -2 | -10 | x | x
COc1ccc2c(/C=C/c3cc[n+](C)cc3)c[nH]c2c1 | 7 | 2 | -6 | 6 | x | x
O=C(O)c1ccc(N/N=C/c2ccc(C(F)(F)F)cc2)cc1 | -17 | -6 | x | 3 | x | x
COc1ccccc1NS(=O)(=O)c1cc(NC(=S)NCCN2CCOCC2)ccc1N1CCOCC1 | 38* | 0 | 24 | -13 | 12 | 1
O=C(Nc1ccccc1)Nn1cnnc1 | 56* | -2 | -13 | 290 | 40* | -3
CCOC(=O)N1CCC(NC(=O)c2ccc3c(c2)sc2nc(-c4ccccc4)cn23)CC1 | 40* | x | -3 | 48 | -17 | 0
CCCCn1c(=O)c2ccccc2n2c(=S)[nH]nc12 | 32* | 0 | 15 | -10 | -2 | -3
CC(C)(C)c1ccc(C(=O)O/N=C(\N)c2ccccc2)cc1 | 14 | -56 | 0 | 40 | x | x
O=C(c1cnn2c(C(F)(F)F)cc(-c3ccccc3)nc12)N1CCCCC1c1cccnc1 (stereo not given) | -2 | 0 | -7 | 3 | x | x
Cc1c(C(=O)O)cccc1-n1c(C)cc(/C=N/Nc2ccc([N+](=O)[O-])cn2)c1C | 59* | 0 | x | -12 | -17 | 6
Oc1ccc(N2CCN(c3nnnn3-c3ccccc3)CC2)cc1 | 32* | 0 | 99* | -12 | -3 | 1
